Holding throughout (assay): DAPPL (digital affinity profiling via proximity ligation, sequencing); 10 mM Tris-HCl pH 7.5, 50 mM NaCl, 1 mM DTT, 4% glycerol, room temperature, 30 min; GST-TFs on glutathione beads, 16-mer random dsDNA library, 0.1% formaldehyde crosslink after washing; high values mean tight binding
For one assay, the target named is T1, FLI1 (Homo sapiens, UniProt Q01543 1-452).
T1 sequence: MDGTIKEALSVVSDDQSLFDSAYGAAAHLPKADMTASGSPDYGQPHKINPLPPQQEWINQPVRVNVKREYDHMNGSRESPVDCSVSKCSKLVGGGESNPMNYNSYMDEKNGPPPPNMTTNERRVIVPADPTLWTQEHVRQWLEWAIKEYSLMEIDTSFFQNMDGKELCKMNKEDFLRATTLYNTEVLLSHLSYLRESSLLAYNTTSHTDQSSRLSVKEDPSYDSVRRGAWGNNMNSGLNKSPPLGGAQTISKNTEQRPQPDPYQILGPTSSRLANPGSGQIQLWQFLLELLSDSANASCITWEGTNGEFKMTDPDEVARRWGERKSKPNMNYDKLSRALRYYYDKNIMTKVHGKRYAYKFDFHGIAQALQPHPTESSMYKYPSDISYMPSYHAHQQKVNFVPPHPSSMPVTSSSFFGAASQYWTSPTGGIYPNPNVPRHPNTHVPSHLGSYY
As to conditions: protein: recombinant; tags: N-terminal GST; dsDNA, one strand shown. The method, boiled down:
(§1)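 Each value of binding signal is a hexamer's read frequency for a factor divided by the same hexamer's frequency in the tag-only sample. Barcoded, bead-captured GST fusions of human transcription factors made in yeast were pooled with that sample and incubated with 200 nmole of a random double-stranded 16-mer DNA library in Tris/NaCl/DTT/glycerol buffer at room temperature for 30 min. Washing, 0.1% formaldehyde crosslinking, proximity ligation, PCR and Illumina NextSeq500 sequencing followed.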

The next assay has as its target T2, ELK1 (Homo sapiens, UniProt P19419 1-428).
T2 sequence: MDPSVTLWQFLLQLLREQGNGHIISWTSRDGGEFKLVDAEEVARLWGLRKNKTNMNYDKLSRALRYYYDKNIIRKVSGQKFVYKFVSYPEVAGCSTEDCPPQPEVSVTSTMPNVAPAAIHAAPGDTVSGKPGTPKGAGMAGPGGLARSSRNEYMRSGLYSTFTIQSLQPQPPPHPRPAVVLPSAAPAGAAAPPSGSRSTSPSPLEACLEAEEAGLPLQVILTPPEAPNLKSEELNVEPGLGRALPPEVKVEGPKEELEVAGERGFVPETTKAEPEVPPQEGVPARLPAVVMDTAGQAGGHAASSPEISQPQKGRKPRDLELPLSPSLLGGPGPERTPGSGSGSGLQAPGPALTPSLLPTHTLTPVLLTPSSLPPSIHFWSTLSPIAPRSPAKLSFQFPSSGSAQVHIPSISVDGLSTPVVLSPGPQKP
As to conditions: protein: recombinant; tags: N-terminal GST; dsDNA, one strand shown. The method in brief: as §1

Another assay addresses T3, GABPA (Homo sapiens, UniProt Q06546 1-454).
T3 sequence: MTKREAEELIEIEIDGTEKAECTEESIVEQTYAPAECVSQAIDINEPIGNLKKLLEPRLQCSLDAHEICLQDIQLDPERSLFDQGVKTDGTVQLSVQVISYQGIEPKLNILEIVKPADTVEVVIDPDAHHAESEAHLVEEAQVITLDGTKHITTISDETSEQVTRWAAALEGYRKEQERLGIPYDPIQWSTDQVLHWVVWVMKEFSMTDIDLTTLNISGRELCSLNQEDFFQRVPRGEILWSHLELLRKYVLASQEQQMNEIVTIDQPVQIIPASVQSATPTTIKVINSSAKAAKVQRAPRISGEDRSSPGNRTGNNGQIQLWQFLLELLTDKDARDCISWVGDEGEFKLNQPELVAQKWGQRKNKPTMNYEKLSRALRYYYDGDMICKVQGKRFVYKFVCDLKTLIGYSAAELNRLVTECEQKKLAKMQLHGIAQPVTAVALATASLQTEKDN
As to conditions: protein: recombinant; tags: N-terminal GST; dsDNA, one strand shown. The method in brief: as §1

For another assay, the target named is T4, ERG (Homo sapiens, UniProt P11308 1-479).
T4 sequence: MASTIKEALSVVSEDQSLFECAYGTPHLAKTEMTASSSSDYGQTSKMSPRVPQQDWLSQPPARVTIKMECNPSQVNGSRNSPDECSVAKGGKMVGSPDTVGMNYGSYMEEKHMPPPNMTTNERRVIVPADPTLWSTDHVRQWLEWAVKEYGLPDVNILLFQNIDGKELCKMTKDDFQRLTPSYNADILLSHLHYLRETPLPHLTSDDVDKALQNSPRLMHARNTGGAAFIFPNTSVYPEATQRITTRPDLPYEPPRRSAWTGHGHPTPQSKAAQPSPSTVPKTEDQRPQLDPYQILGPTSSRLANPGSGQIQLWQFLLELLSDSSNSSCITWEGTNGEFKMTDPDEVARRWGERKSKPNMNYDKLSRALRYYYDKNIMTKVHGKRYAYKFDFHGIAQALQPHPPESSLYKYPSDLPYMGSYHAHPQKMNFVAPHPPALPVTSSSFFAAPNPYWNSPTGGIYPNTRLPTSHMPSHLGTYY
As to conditions: protein: recombinant; tags: N-terminal GST; dsDNA, one strand shown. The method in brief:
as §1

The next assay concerns the target ELF1 (Homo sapiens, UniProt P32519 1-619). As to conditions: protein: recombinant; tags: N-terminal GST; dsDNA, one strand shown. The method in brief: as §1
A further assay addresses T5, EHF (Homo sapiens, UniProt Q9NZC4 1-300).
T5 sequence: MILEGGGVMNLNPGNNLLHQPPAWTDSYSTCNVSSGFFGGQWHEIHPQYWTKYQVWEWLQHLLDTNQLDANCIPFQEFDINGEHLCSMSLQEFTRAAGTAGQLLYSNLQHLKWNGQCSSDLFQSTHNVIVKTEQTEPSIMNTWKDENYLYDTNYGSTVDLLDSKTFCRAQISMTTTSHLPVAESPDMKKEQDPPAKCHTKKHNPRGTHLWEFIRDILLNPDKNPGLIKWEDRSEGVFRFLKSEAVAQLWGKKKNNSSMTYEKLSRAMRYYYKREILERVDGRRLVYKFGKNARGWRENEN
As to conditions: protein: recombinant; tags: N-terminal GST; dsDNA, one strand shown. The method in brief: as §1

In a further assay the target is SPI1 (Homo sapiens, UniProt P17947 1-270). As to conditions: protein: recombinant; tags: N-terminal GST; dsDNA, one strand shown. The method, boiled down:
as §1

In another assay the target is SPIB (Homo sapiens, UniProt Q01892 1-262). As to conditions: protein: recombinant; tags: N-terminal GST; dsDNA, one strand shown. The method, boiled down:
as §1

Another assay concerns the target T6, FEV (Homo sapiens, UniProt Q99581 1-238).
T6 sequence: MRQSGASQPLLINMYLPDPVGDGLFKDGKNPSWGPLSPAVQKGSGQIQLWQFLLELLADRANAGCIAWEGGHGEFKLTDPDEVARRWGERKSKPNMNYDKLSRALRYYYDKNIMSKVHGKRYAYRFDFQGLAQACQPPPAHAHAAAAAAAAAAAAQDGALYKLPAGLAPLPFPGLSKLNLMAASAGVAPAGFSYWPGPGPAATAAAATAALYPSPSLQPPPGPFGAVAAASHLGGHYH
As to conditions: protein: recombinant; tags: N-terminal GST; dsDNA, one strand shown. The method in brief:
as §1

Another assay has as its target ETV5 (Homo sapiens, UniProt P41161 1-510). As to conditions: protein: recombinant; tags: N-terminal GST; dsDNA, one strand shown. The method in brief:
as §1

A further assay has as its target HSF1 (Homo sapiens, UniProt Q00613 1-529). As to conditions: protein: recombinant; tags: N-terminal GST; chain copies: 3; dsDNA, one strand shown. The method, boiled down: as §1
For another assay, the target named is ELF4 (Homo sapiens, UniProt Q99607 1-663). As to conditions: protein: recombinant; tags: N-terminal GST; dsDNA, one strand shown. The method, boiled down: as §1
Sequence of ELF4 (Q99607 whole entry): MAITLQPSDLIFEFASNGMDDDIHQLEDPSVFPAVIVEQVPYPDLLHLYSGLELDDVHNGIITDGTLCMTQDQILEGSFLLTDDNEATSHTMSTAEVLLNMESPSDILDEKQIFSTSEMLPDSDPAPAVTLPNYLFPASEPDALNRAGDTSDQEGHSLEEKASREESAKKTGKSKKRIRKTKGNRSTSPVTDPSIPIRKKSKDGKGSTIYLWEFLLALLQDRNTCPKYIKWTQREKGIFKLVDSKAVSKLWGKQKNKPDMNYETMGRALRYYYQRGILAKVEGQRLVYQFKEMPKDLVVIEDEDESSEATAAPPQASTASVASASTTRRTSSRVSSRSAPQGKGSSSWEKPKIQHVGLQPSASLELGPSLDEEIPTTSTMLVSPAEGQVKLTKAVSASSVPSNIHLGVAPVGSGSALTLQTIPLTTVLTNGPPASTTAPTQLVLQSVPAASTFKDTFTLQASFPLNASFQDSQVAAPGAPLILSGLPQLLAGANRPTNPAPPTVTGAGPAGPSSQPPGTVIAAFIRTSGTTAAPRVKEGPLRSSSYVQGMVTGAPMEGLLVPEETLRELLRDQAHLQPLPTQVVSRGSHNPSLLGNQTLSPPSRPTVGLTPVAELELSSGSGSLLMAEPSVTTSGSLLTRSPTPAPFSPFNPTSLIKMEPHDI
A further assay deals with T7, ELK4 (Homo sapiens, UniProt P28324-2 1-405).
T7 sequence: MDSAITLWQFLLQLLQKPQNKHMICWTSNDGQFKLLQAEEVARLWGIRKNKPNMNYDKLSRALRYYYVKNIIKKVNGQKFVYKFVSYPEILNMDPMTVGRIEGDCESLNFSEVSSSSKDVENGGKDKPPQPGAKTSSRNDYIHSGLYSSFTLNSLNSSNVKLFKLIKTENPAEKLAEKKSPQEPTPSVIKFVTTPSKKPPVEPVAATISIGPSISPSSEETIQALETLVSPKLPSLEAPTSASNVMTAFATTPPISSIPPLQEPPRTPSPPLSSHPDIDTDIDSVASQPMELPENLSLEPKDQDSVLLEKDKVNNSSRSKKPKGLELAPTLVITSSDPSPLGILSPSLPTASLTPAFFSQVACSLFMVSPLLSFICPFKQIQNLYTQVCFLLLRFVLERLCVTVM
As to conditions: protein: recombinant; tags: N-terminal GST; dsDNA, one strand shown. The method, boiled down:
as §1

For the next assay, the target named is T8, ETV2 (Homo sapiens, UniProt O00321 1-342).
T8 sequence: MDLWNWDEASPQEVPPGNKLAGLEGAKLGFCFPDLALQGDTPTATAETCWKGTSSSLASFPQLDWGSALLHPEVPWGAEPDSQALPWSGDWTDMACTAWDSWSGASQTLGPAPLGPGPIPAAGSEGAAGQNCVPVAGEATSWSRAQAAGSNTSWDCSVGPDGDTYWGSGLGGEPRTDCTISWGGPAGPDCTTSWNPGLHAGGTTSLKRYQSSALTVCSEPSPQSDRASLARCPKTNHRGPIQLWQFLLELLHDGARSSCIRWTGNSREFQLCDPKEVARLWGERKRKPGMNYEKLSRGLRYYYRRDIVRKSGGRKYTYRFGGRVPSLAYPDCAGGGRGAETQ
As to conditions: protein: recombinant; tags: N-terminal GST; dsDNA, one strand shown. The method in brief: as §1

The next assay has as its target T9, ELF3 (Homo sapiens, UniProt P78545 1-371).
T9 sequence: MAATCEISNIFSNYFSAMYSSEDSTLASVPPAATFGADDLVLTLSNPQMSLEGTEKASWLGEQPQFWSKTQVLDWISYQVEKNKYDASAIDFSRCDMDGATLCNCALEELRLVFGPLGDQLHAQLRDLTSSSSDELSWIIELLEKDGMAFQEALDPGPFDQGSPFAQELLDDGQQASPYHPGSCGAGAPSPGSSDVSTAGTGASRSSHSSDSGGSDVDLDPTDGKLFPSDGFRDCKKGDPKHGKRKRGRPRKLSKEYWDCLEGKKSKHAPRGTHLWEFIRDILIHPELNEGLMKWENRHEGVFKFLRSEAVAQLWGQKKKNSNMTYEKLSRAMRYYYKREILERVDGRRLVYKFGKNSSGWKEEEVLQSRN
As to conditions: protein: recombinant; tags: N-terminal GST; dsDNA, one strand shown. The method in brief: as §1

Another assay has as its target ETV1 (Homo sapiens, UniProt P50549 1-477). As to conditions: protein: recombinant; tags: N-terminal GST; dsDNA, one strand shown. The method, boiled down: as §1

Sequence of ETV5 (P41161 whole entry): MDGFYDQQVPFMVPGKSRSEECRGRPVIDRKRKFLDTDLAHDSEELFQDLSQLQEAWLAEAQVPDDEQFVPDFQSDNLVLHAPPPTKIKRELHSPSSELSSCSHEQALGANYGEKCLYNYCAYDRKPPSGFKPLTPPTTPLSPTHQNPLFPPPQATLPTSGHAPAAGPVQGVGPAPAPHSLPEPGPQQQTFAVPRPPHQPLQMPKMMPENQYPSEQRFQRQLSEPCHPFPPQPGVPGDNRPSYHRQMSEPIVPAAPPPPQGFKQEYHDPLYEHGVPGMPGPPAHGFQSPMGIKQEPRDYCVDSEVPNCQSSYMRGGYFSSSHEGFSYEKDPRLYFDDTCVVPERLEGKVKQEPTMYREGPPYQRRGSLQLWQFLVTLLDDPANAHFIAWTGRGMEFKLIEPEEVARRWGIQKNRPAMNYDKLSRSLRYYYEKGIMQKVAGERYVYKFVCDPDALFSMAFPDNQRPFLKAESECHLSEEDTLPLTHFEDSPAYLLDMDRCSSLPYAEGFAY
Sequence of ELF1 (P32519 whole entry): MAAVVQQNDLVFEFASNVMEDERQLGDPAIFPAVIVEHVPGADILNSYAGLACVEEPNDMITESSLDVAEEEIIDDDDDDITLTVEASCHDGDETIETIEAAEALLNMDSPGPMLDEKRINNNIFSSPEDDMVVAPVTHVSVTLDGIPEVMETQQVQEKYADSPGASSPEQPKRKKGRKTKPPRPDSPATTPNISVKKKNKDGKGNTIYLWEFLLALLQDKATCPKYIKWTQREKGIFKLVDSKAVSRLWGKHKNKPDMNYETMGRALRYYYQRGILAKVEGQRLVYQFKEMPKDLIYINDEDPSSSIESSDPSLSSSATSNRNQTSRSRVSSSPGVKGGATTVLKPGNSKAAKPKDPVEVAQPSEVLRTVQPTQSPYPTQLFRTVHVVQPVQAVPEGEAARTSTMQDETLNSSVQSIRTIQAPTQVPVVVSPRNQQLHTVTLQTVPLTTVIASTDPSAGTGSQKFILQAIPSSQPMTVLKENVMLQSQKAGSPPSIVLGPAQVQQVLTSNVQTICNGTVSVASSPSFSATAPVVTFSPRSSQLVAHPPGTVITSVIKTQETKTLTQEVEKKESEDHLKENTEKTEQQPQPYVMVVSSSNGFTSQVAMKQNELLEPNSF
Sequence of SPIB (Q01892 whole entry): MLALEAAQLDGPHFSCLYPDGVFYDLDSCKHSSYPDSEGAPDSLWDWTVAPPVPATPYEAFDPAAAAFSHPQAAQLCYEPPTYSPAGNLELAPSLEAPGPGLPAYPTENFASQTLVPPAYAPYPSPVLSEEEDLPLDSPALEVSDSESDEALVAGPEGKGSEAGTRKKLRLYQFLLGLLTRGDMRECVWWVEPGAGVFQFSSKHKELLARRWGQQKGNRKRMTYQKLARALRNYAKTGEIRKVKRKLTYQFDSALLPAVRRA
Sequence of ETV1 (P50549 whole entry): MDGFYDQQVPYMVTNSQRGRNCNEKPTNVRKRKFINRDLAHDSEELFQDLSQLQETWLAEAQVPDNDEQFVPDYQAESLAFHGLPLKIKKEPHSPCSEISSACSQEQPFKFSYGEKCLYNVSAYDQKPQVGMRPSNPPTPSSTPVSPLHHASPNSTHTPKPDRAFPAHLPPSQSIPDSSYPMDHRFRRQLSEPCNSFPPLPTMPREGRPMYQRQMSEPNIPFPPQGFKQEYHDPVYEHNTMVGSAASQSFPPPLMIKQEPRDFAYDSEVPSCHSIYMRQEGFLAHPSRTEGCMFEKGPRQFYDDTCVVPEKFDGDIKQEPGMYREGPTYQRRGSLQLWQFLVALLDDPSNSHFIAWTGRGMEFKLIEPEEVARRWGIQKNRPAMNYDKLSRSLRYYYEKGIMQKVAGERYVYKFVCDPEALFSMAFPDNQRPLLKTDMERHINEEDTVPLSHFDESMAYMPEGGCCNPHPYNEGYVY
Sequence of HSF1 (Q00613 whole entry): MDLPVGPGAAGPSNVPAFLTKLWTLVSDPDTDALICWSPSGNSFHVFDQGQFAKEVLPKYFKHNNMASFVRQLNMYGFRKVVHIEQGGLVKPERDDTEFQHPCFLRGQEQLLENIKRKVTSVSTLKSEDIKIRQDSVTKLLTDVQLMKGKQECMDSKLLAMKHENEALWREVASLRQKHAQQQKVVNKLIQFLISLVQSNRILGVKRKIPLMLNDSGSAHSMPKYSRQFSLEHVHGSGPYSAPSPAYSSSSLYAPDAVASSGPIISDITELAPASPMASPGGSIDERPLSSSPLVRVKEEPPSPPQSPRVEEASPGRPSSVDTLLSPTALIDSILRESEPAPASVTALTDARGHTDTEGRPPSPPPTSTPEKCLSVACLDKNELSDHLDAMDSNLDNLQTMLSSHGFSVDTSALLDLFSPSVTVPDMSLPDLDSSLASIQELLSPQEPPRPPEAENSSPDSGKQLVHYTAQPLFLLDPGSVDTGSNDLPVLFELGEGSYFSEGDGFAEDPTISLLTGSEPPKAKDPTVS

Turning to TGACGA, the binding signal in the assay with FLI1 is 1.06 fold enrichment (6-mer frequency, TF over GST control); with ELK1, 1.12 fold enrichment (6-mer frequency, TF over GST control); with GABPA, 1.21 fold enrichment (6-mer frequency, TF over GST control); with ERG, 1.07 fold enrichment (6-mer frequency, TF over GST control); with ELF1, 1.14 fold enrichment (6-mer frequency, TF over GST control); in the assay with EHF, 1.04 fold enrichment (6-mer frequency, TF over GST control). In addition, the binding signal with SPI1 was 1.03 fold enrichment (6-mer frequency, TF over GST control); with SPIB, 1.17 fold enrichment (6-mer frequency, TF over GST control); with FEV, 1.05 fold enrichment (6-mer frequency, TF over GST control); in the assay with ETV5, 1.13 fold enrichment (6-mer frequency, TF over GST control); with HSF1 it was 1.01 fold enrichment (6-mer frequency, TF over GST control); with ELF4, 1.11 fold enrichment (6-mer frequency, TF over GST control). Moreover, the binding signal with ELK4 was 1.18 fold enrichment (6-mer frequency, TF over GST control); with ETV2, 1.15 fold enrichment (6-mer frequency, TF over GST control); in the assay with ELF3, 1.08 fold enrichment (6-mer frequency, TF over GST control); with ETV1, 1.04 fold enrichment (6-mer frequency, TF over GST control).
